# Laboratory results from PubChem BioAssay.
# Activity calls are given as the source filed them. Cut-off read from the data, not from the text of the source: active = inhibition above about 31%; inactive = the rest.
# Experiment: MRP1 drug-resistance reversers in H69AR cells – cell-based, doxorubicin co-treatment, pilot screen (AID 601)
# Details: H69AR cells, CellTiter-Glo, 72 h; compound alone cytotoxicity; at 10 µM
row,Structure (SMILES),viability [%]
1,CCOC(=O)C1CCN(c2c(NC3CCCCCCC3)c(=O)c2=O)CC1,79.7
2,Cc1c(/C(O)=C2/C(=O)C(=O)N(CCN3CCOCC3)C2c2cccs2)cnn1-c1ccccc1 (stereo not given),96.2
3,c1ccc(CSCc2cn3ccsc3n2)cc1,99.1
4,O=c1c2ccccc2nc(SCc2cn3ccsc3n2)n1-c1ccc(F)cc1,102
5,Cc1cnc(C(=O)Nc2ccc(N3CCN(C(=O)OC(C)(C)C)CC3)cc2)cn1,115
6,COc1ccccc1N(C)S(=O)(=O)c1ccc(C(=O)NC2=NCCS2)cc1,96.2
7,C/C(N)=C(/C#N)C(=O)COC(=O)c1cc(S(=O)(=O)N2CCCCC2)ccc1C,95.8
8,O=C(NCc1ccc2c(c1)OCO2)c1ccc(NS(=O)(=O)c2ccc3c(c2)OCCO3)cc1,106
9,Cc1nnc(SCC(=O)NC(C)(C)C)n1CCc1ccccc1,95.6
10,CC(C)OC(=O)CSc1nnnn1-c1ccc2c(c1)OCCO2,88.6
11,Cc1sc2nc(SCC(=O)NCc3ccco3)n(CCc3ccccc3)c(=O)c2c1C,40
12,CC(=O)Nc1ccn(-c2ccccc2)n1,93.6
13,O=P(O)(O)C(O)C(F)(F)C(F)(F)C(F)(F)C(F)F (stereo not given),92.5
14,COCCn1c(CN2CCN(c3ccccc3F)CC2)nc2c1c(=O)n(C)c(=O)n2C,95.8
15,O=C(CN1CCN(C2CCCCC2)CC1)Nc1ccccc1-c1ccccc1,84.7
16,COc1ccc(NC(=O)C23CCC(C)(C(=O)C2)C3(C)C)cc1 (stereo not given),102
17,CC(C)(C)c1nc(CN2CCOCC2)ccc1O,101
18,CC(NC(=O)c1ccc2c(c1)OCO2)C(c1cccs1)N1CCOCC1 (stereo not given),105
19,Cc1ccccc1NS(=O)(=O)c1cc(C(=O)N2CCCC2)ccc1C,84.2
20,O=C(C1CCCO1)N1CCc2ccccc21 (stereo not given),92.4

row,Structure (SMILES),viability [%]
1,CCc1ccc(NS(=O)(=O)c2ccc3[nH]cc(C(=O)N4CCCCC4)c(=O)c3c2)cc1,89.6
2,O=C1COc2ccc(C(=O)COC(=O)CCc3ccc(S(=O)(=O)N4CCOCC4)cc3)cc2N1,79
3,CC(C)CCNC(=O)C(c1ccco1)N(CC1CCCO1)C(=O)Cn1nnc2ccccc21 (stereo not given),94.4
4,CCOc1ccc(CCNC(=O)CCc2nc(-c3ccc(OC)cc3)no2)cc1OCC,94.3
5,COc1cccc(-n2c(C)nc3c(cnn3-c3ccc(Cl)cc3)c2=O)c1,76.3
6,CCOC(=O)c1sc2nc(SCC#N)n(CCCN3CCCC3=O)c(=O)c2c1C,75.8
7,COc1ccc(-c2nc(SC)n(S(=O)(=O)c3ccccc3)n2)cc1,98.1
8,CC(=O)NCc1cccc(CNC(C)=O)n1,98
9,Cc1ccc(-c2nc(N)n(C(=O)c3cccnc3)n2)cc1,105
10,CCOCCCNC(=O)c1cc2sc(Cl)cc2n1CC,28.5
11,O=C(COc1ccc(S(=O)(=O)N2CCCC2)cc1Cl)NC1CC1,101
12,O=C(CSc1nc2ccccc2nc1SCC(=O)N1CCOCC1)N1CCOCC1,95.7
13,CCOc1ccc(/C=N/n2cnnc2)cc1,96.7
14,COc1cccc2cc(C(=O)N3CCc4ccccc43)c(=O)oc12,94.2
15,Cc1n[nH]c(C)c1S(=O)(=O)Nc1ccc2c(c1)OCCO2,104
16,O=C(Cn1c(C(=O)NCC2CCCO2)cc2sccc21)c1ccccc1 (stereo not given),90.3
17,Nn1cc(-c2ccccc2)nc1SCC(=O)N1CCN(S(=O)(=O)c2ccccc2)CC1,101
18,COc1cc(C(N)=O)ccc1OCc1ccccc1,98.7
19,CCCCn1c(CN(C)Cc2ccccc2)nc2c1c(=O)n(C)c(=O)n2C,71.6
20,CCOc1ccc(-c2nc(S(=O)(=O)c3ccccc3)c(NCc3cccnc3)o2)cc1,97.6

# Experiment: yeast transport mutant growth inhibition pilot in 384-well plates, post-Golgi transport modulator project (AID 636)
# Details: absorbance 615 nm, about 18 h, stronger effect = higher value
row,Structure (SMILES),inhibition
1,CCOC(=O)C1CCN(c2c(NC3CCCCCCC3)c(=O)c2=O)CC1,0.64% (inactive)
2,Cc1c(/C(O)=C2/C(=O)C(=O)N(CCN3CCOCC3)C2c2cccs2)cnn1-c1ccccc1 (stereo not given),-0.79% (inactive)
3,c1ccc(CSCc2cn3ccsc3n2)cc1,-0.27% (inactive)
4,O=c1c2ccccc2nc(SCc2cn3ccsc3n2)n1-c1ccc(F)cc1,-6.44% (inactive)
5,Cc1cnc(C(=O)Nc2ccc(N3CCN(C(=O)OC(C)(C)C)CC3)cc2)cn1,-5.84% (inactive)
6,COc1ccccc1N(C)S(=O)(=O)c1ccc(C(=O)NC2=NCCS2)cc1,0% (inactive)
7,C/C(N)=C(/C#N)C(=O)COC(=O)c1cc(S(=O)(=O)N2CCCCC2)ccc1C,0.38% (inactive)
8,O=C(NCc1ccc2c(c1)OCO2)c1ccc(NS(=O)(=O)c2ccc3c(c2)OCCO3)cc1,-8.11% (inactive)
9,Cc1nnc(SCC(=O)NC(C)(C)C)n1CCc1ccccc1,-6.53% (inactive)
10,CC(C)OC(=O)CSc1nnnn1-c1ccc2c(c1)OCCO2,-7.03% (inactive)
11,Cc1sc2nc(SCC(=O)NCc3ccco3)n(CCc3ccccc3)c(=O)c2c1C,-6.27% (inactive)
12,CC(=O)Nc1ccn(-c2ccccc2)n1,0% (inactive)
13,O=P(O)(O)C(O)C(F)(F)C(F)(F)C(F)(F)C(F)F (stereo not given),-7.76% (inactive)
14,COCCn1c(CN2CCN(c3ccccc3F)CC2)nc2c1c(=O)n(C)c(=O)n2C,-1.2% (inactive)
15,O=C(CN1CCN(C2CCCCC2)CC1)Nc1ccccc1-c1ccccc1,-3.24% (inactive)
16,COc1ccc(NC(=O)C23CCC(C)(C(=O)C2)C3(C)C)cc1 (stereo not given),-1.07% (inactive)
17,CC(C)(C)c1nc(CN2CCOCC2)ccc1O,-7.03% (inactive)
18,CC(NC(=O)c1ccc2c(c1)OCO2)C(c1cccs1)N1CCOCC1 (stereo not given),-4.81% (inactive)
19,Cc1ccccc1NS(=O)(=O)c1cc(C(=O)N2CCCC2)ccc1C,-5.14% (inactive)
20,O=C(C1CCCO1)N1CCc2ccccc21 (stereo not given),-4.8% (inactive)

row,Structure (SMILES),inhibition
1,CCc1ccc(NS(=O)(=O)c2ccc3[nH]cc(C(=O)N4CCCCC4)c(=O)c3c2)cc1,-5.66% (inactive)
2,O=C1COc2ccc(C(=O)COC(=O)CCc3ccc(S(=O)(=O)N4CCOCC4)cc3)cc2N1,2.69% (inactive)
3,CC(C)CCNC(=O)C(c1ccco1)N(CC1CCCO1)C(=O)Cn1nnc2ccccc21 (stereo not given),-0.67% (inactive)
4,CCOc1ccc(CCNC(=O)CCc2nc(-c3ccc(OC)cc3)no2)cc1OCC,-1.05% (inactive)
5,COc1cccc(-n2c(C)nc3c(cnn3-c3ccc(Cl)cc3)c2=O)c1,-4.47% (inactive)
6,CCOC(=O)c1sc2nc(SCC#N)n(CCCN3CCCC3=O)c(=O)c2c1C,-5% (inactive)
7,COc1ccc(-c2nc(SC)n(S(=O)(=O)c3ccccc3)n2)cc1,1.73% (inactive)
8,CC(=O)NCc1cccc(CNC(C)=O)n1,-6.8% (inactive)
9,Cc1ccc(-c2nc(N)n(C(=O)c3cccnc3)n2)cc1,-3.08% (inactive)
10,CCOCCCNC(=O)c1cc2sc(Cl)cc2n1CC,-8.36% (inactive)
11,O=C(COc1ccc(S(=O)(=O)N2CCCC2)cc1Cl)NC1CC1,-5.68% (inactive)
12,O=C(CSc1nc2ccccc2nc1SCC(=O)N1CCOCC1)N1CCOCC1,-1.03% (inactive)
13,CCOc1ccc(/C=N/n2cnnc2)cc1,-0.52% (inactive)
14,COc1cccc2cc(C(=O)N3CCc4ccccc43)c(=O)oc12,-3.03% (inactive)
15,Cc1n[nH]c(C)c1S(=O)(=O)Nc1ccc2c(c1)OCCO2,-3.42% (inactive)
16,O=C(Cn1c(C(=O)NCC2CCCO2)cc2sccc21)c1ccccc1 (stereo not given),-1.56% (inactive)
17,Nn1cc(-c2ccccc2)nc1SCC(=O)N1CCN(S(=O)(=O)c2ccccc2)CC1,0.91% (inactive)
18,COc1cc(C(N)=O)ccc1OCc1ccccc1,-1.45% (inactive)
19,CCCCn1c(CN(C)Cc2ccccc2)nc2c1c(=O)n(C)c(=O)n2C,-3.24% (inactive)
20,CCOc1ccc(-c2nc(S(=O)(=O)c3ccccc3)c(NCc3cccnc3)o2)cc1,1.33% (inactive)
